# Results: the supplement of paper PMC10720658
# ± gives the standard deviation of the averaged measurements.
# Tested on: AEK1 (Tb927.3.2440)
# Experiment: percent reduction in TR-FRET probe signal relative to DMSO control; higher = stronger displacement of ATP-site probe (binding)
# Conditions: 1 µM; incubation time 1 h
row,SMILES,percent reduction in TR-FRET probe signal [%]
1,CO[C@H]1C[C@@H]2CC[C@@H](C)[C@@](O)(O2)C(=O)C(=O)N2CCCC[C@H]2C(=O)O[C@H]([C@H](C)C[C@@H]2CC[C@@H](OC(=O)C(C)(CO)CO)[C@H](OC)C2)CC(=O)[C@H](C)/C=C(\C)[C@@H](O)[C@@H](OC)C(=O)[C@H](C)C[C@H](C)/C=C/C=C/C=C/1C,2.13 ± 12
2,O=C(Cc1ccc(-c2ccc(OCCN3CCOCC3)cc2)cn1)NCc1ccccc1,-1.26 ± 9
3,COc1cc2nccc(Oc3ccc(NC(=O)C4(C(=O)Nc5ccc(F)cc5)CC4)cc3)c2cc1OC.O=C(O)C[C@H](O)C(=O)O [Cabozantinib malate (XL184)],4.34 ± 3.9
4,CCN1/C(=C/C(C)=O)Sc2ccc(OC)cc21,2.44 ± 5.9
5,O=c1ncn2nc(Sc3ccc(F)cc3F)ccc2c1-c1c(Cl)cccc1Cl,9.39 ± 14
6,CC(C)n1nc(-c2cc3cc(O)ccc3[nH]2)c2c(N)ncnc21,5.23 ± 4.5
7,COc1cc(Nc2ncc(F)c(Nc3ccc4c(n3)NC(=O)C(C)(C)O4)n2)cc(OC)c1OC.O=S(=O)(O)c1ccccc1,85.4 ± 8
8,N#CC[C@@H](C1CCCC1)n1cc(-c2ncnc3[nH]ccc23)cn1,19.4 ± 9.1
9,COCC(=O)NC/C=C/c1ccc2ncnc(Nc3ccc(Oc4ccc(C)nc4)c(C)c3)c2c1,3.65 ± 5.5
10,Cc1cc(Nc2nc(N[C@@H](C)c3ccc(F)cc3)c(C#N)cc2F)n[nH]1,56.3 ± 7.3
11,CC(C)c1cnn2c(NCc3ccccc3)cc(NCCCCCCN)nc12.Cl,-3.89 ± 4.8
12,Oc1ccc2ccccc2c1SSc1c(O)ccc2ccccc12,-9.34 ± 9
13,CC(C)(C)c1cc(/C=C(\C#N)C(N)=S)cc(C(C)(C)C)c1O [Tyrphostin AG 879],4.66 ± 0.43
14,Cc1c[nH]c(-c2cnc(NCCNc3ccc(C#N)cn3)nc2-c2ccc(Cl)cc2Cl)n1,2.8 ± 12
15,Cl.Cl.OC(c1cc(-c2ccc(Cl)cc2)nc2ccccc12)C1CCCCN1 (stereo not given) [Vacquinol-1],-5.59 ± 3.7
16,Nc1ncnc2c1c(-c1cccc(OCc3ccccc3)c1)cn2[C@H]1C[C@@H](CN2CCC2)C1,0.997 ± 12
17,Cc1ccccc1-n1c(Cn2nc(-c3cccc(O)c3)c3c(N)ncnc32)nc2cccc(C)c2c1=O,1.94 ± 11
18,Cc1[nH]c(/C=C2\C(=O)Nc3ccc(S(=O)(=O)N(C)c4cccc(Cl)c4)cc32)c(C)c1C(=O)N1CCN(C)CC1,34.1 ± 16
19,CNC(=O)c1nn(C)c2c1C(C)(C)Cc1cnc(Nc3ccc(N4CCN(C)CC4)cc3)nc1-2,-3.55 ± 7.5
20,Cc1ccc(Nc2nccc(N(C)c3ccc4c(C)n(C)nc4c3)n2)cc1S(N)(=O)=O [Pazopanib],7.95 ± 16
21,CNc1nc(-c2ccc3c(N)n[nH]c3c2)cc(N2C[C@@H](C(=O)NC3CCCCC3)CC[C@H]2C)n1,14.7 ± 20
22,CCn1c(-c2nonc2N)nc2c(C#CC(C)(C)O)ncc(OC[C@H]3CCCNC3)c21,8.8 ± 4.9
23,O=C(NOCC(O)CO)c1cc(Br)c(F)c(F)c1Nc1ccc(I)cc1F (stereo not given),-4.38 ± 12
24,O=C(/C=C/c1ccc2ccccc2n1)c1ccncc1,-6.28 ± 6
25,N#Cc1ccc2[nH]c(O)c(-c3ccc(CN4CCOCC4)cn3)c2c1,-12.4 ± 8.1
